# An excerpt weighted towards active compounds, which were near 5% of everything screened.
# Vaccinia Venus – qHTS for Stage-Specific Inhibitors of Vaccinia Orthopoxvirus: Venus Reporter Primary qHTS. Potency, µM (highest dose often 36.5 µM), actives largely listed as inhibitors. AID 720580, 2013. 0.46% of 330,000 active. Vaccinia virus Venus reporter expression, fluorescence; calls by dose curve; tested in A549 cells; note: nearly all actives have a fitted effect of over 30% in size
# VACV mCherry inh – qHTS for Stage-Specific Inhibitors of Vaccinia Orthopoxvirus: mCherry Reporter Primary qHTS. Vaccinia virus mCherry reporter infection, fluorescence. Potency, µM (highest dose often 36.5 µM), actives largely listed as inhibitors. 0.63% of 310,000 active. AID 720579, 2013; calls by dose curve; tested in A549 cells; note: nearly all actives have a fitted effect of over 35% in size
# LmPK inh – qHTS Assay for Inhibitors of Leishmania Mexicana Pyruvate Kinase (LmPK); purified LmPK, Kinase-Glo ATP luminescence, 1 h; Potency, µM (series often up to 57.5 µM), hits mostly inhibitors; 0.37% of 290,000 active
# Target sequence (Q27686 whole entry, looked up): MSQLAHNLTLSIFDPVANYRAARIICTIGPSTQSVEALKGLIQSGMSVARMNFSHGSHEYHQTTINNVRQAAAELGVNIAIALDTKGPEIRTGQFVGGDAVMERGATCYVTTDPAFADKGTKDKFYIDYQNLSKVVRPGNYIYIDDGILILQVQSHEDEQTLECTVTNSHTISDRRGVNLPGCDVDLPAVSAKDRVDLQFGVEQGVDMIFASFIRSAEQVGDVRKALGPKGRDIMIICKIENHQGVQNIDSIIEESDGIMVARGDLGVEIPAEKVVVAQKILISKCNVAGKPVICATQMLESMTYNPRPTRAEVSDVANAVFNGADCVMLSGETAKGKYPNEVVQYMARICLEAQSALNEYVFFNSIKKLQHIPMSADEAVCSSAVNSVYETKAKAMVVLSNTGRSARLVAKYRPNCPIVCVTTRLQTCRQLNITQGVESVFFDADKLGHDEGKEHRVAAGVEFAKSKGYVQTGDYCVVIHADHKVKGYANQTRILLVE
#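 In 50 mM imidazole pH 7.2 with 7 mM MgCl2, LmPK (0.1 nM) turned over PEP (0.5 mM) and ADP (0.1 mM) for 1 h at room temperature. Luciferase read-out of ATP.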
# Tb PYK inh – qHTS of Trypanosoma Brucei Inhibitors. Potency, µM (highest dose often 76.8 µM), actives largely listed as inhibitors. AID 624173, 2012. TbPYK enzyme, Kinase-Glo Plus ATP luminescence, 45 min. 0.12% of 410,000 active; note: nearly all actives have a fitted effect of over 50% in size
#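 Assay buffer: 50 mM TEA pH 7.2, 100 mM KCl, 10 mM MgCl2, 0.05% BSA, 0.01% Tween-20. Pyruvate kinase from T. brucei plus substrate met compound, then ADP (130 uM final). Luminescence was read post 45 min RT.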
# HCMV antiviral – qHTS Assay for inhibitors of the human cytomegalovirus (HCMV); HFF cells, HCMV-luciferase reporter, 72 h; stronger effect = lower value; AID 1259415, 2018; 4.5% of 410,000 active; activity change, negative = inhibition, % at 57.5 µM; in the data active = activity change below about -60%; inconclusive = no clear call, values can overlap the other calls; inactive = above about -39%
#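 Human foreskin fibroblasts infected with luciferase-reporter HCMV at MOI 1 PFU/cell, compounds at two doses. Luciferase measured 72 h post infection; normalized to buffer-only basal and Salinomycin (10uM) controls.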
# Numbers stand for hits; . = inactive; ? = inconclusive; / = not tested or not shown; [ ] = another dose, or the depositor's remark. Unless noted, calls come from the whole dose curve; as a rule, active = well fitted curve in the direction sought with a large enough effect; inconclusive = small, poorly fitted or top-dose-only effect, or another doubt; inactive = no such curve, though single readings can be large; an effect the other way counts as inactive or inconclusive.
SMILES,Vaccinia Venus,VACV mCherry inh,LmPK inh,Tb PYK inh,HCMV antiviral
CCOC(=O)[C@]12Cc3cc(OC)ccc3[C@H]1N(Cc1ccccc1)C(=O)c1ccccc12,?,?,/,.,.
Cc1cccc(CC2C(=O)Nc3ccccc32)c1 (stereo unspecified),.,.,/,.,-70
Nc1nc(-c2ccc(Cl)cc2)nnc1-c1ccc(Br)cc1,.,.,.,.,.
CCOc1cc(C(=O)Nc2ccc(C)cc2O)ccc1OCC(=O)N1CCOCC1,.,.,/,.,.
COc1cc([C@@H]2c3cc4c(cc3[C@H](O)[C@H]3COC(=O)[C@H]23)OCO4)cc(OC)c1OC,?,?,.,.,/
CN1CCN(Cc2c(O)ccc3cc(Br)ccc23)CC1,.,?,.,.,-69
COC(=O)c1scc(-c2ccc(C)cc2)c1S(=O)(=O)N1CCN(c2cccc(OC)c2)CC1,.,.,/,.,.
CC(C)(C)c1cc(CCC(=O)NCc2ccncc2)cc(C(C)(C)C)c1O,.,.,.,.,/
COc1cc2nc(N3CCCN(C)CC3)nc(N(C)C3CCN(C)CC3)c2cc1OC,10µM,10µM,/,/,/
Cc1cc(Cl)ccc1N=c1ssnc1Cl,?,.[1.46 µM],.,?,.
CN(C)CCN1CCN([C@H]2CS(=O)(=O)N[C@@H]2COCc2ccccc2)CC1,.,.,/,.,.
Cc1ccc(/C=C2\SC(=S)N(CCCC(=O)Nc3ccccn3)C2=O)cc1,.,.,.,.,-104
CCCOc1ccc(C(=O)NNC(=S)NC(=O)c2ccccc2)cc1,?,?,.,.,-86
O=C(O)c1ccc2nc3c(nc2c1)-c1ccccc1C3=O,.,.,?,32µM,.
O=[N+]([O-])c1ccccc1S(=O)(=O)Nc1cccc(S(=O)(=O)N2CCCC2)c1,/,/,/,.,.
COCCSc1nnc(NC(=O)COc2ccc3c(c2)OCO3)s1,.,.,.,.,.
O=C(NCC(=O)N1CCCCC1)c1ccc(Cl)cc1Cl,.,.,.,.,.
COc1cccc(C(C(=O)NC2CCCCC2)N(C(=O)Cc2cccs2)c2ccc(-n3cnnn3)c(OC)c2)c1 (stereo unspecified),/,/,.,.,.
CC(C)(C)OC(=O)N(Cc1ccccc1)Cc1ccccc1OCc1ccc(NC(=O)C2CCC2)cc1,.,?,/,.,-90
CC(=O)OC[C@]12CCC(C)=C[C@H]1O[C@@H]1[C@H](O)[C@@H](OC(C)=O)[C@@]2(C)[C@]12CO2,3.16µM,?,.,.,-76.9
COc1ccc(/C=N/n2c(-c3ccccc3)n[nH]c2=S)cc1,.,.,.,?,.
COC(=O)c1ccc(NC(=O)CSC2=NCCN2)cc1,.,.,.,.,?
CCOc1ccc(C(C)C)cc1S(=O)(=O)N1CCN(C(=O)c2ccco2)CC1,/,/,.,.,.
CCCn1c(N)c(C(=O)CSc2nc3ccccc3s2)c(=O)[nH]c1=O,.,11µM,.,.,-66
COc1ccc(S(=O)(=O)N(Cc2ccccc2)Cc2nc3ccccc3c(=O)[nH]2)cc1,.,/,.,.,-100
SMILES,Vaccinia Venus,VACV mCherry inh,LmPK inh,Tb PYK inh,HCMV antiviral
Cc1cccc(NC(=O)c2onc3c2CCCC3)n1,.,.,12.6µM,?,.
CCOC(=O)c1sc2nc(C)nc(NCc3ccc(F)cc3)c2c1C,.,.,.,.,?
COCCN(C(=O)CSc1nnc(C)n1Cc1ccccc1)c1c(N)n(CC(C)C)c(=O)[nH]c1=O,.,.,.,.,.
COc1ccc(CNc2ncnc3cc(Cl)ccc23)cc1,.,.,.,.,-65
CNC(=O)C1(C)Cc2c(-c3ccc4c(c3)OCO4)ccnc2O1 (stereo unspecified),.,.,/,.,.
CC(C)c1cc(C(=O)N2CCCC(N3CCN(c4ccc(F)cc4)CC3)C2)n(C)n1 (stereo unspecified),/,/,.,.,-64
CC(C)C(=O)N(Cc1ccc2c(c1)OCO2)Cc1ccccn1,/,/,.,.,.
COc1ccc(CN2C(=O)C(n3ccc4ccccc43)c3cc(Cl)ccc32)cc1 (stereo unspecified),/,/,/,/,-84
Cc1cccc(Cn2cc(C=O)c3ccccc32)c1,.,.,.,.,.
COc1ccc(S(=O)(=O)N(CC(=O)NC(C)c2ccccc2)c2ccc(C)cc2)cc1OC (stereo unspecified),.,.,/,.,-88.4
COc1cccc(C(=O)Nc2cccc(OCC(=O)O)c2)c1,/,/,35µM,.,/
CCCC(CCC)=NNc1ccc(S(=O)(=O)Nc2ccccc2OC)cc1[N+](=O)[O-],.,.,.,.,.
COc1ccc(NC(=O)NN2CCOCC2)cc1OC,.,.,.,.,.
O=c1cc(CSc2ccc(Cl)cc2)nc(-c2ccccn2)[nH]1,?,?,.,.,-61
CO/N=C/NC(=O)c1c(OC)ccnc1Oc1ccccc1,.,.,.,.,.
O=c1oc2ccccc2cc1-c1csc(Cc2nc(-c3ccc(Br)cc3)cs2)n1,/,/,.,.,-99
Cc1ccc(N(CC(=O)NCc2ccccc2)C(=O)CCC(=O)Nc2ccccn2)cc1,.,.,.,.,.
Cc1ccc(NS(=O)(=O)c2ccc3c(c2)oc(=O)n3C)cc1,.,.,.,.,-63
O=c1c2ccccc2sn1-c1ccc(Cl)cc1Cl,.,.,/,18µM,-95
COc1cc(O)cc2c1C(=O)OC(C)CCCC(=O)CCC/C=C\2 (stereo unspecified),.,.,.,.,.
O=[N+]([O-])c1c(Nc2ccccc2O)cc(Cl)c2nonc12,?,.,.,.,-97
O=C(CCS(=O)(=O)c1ccccc1)Nc1ncc([N+](=O)[O-])s1,?,.,.,.,?
CCn1c(/C=C/c2ccccc2F)nc2ccccc2c1=O,.,.,.,.,?
CCOC(=O)C1CCN(c2ccc(-c3cccs3)nn2)CC1,.,.,14.1µM,?,.
COc1ccc(N(CC2CO2)S(=O)(=O)c2ccccc2)cc1 (stereo unspecified),.,.,.,.,-62
SMILES,Vaccinia Venus,VACV mCherry inh,LmPK inh,Tb PYK inh,HCMV antiviral
Cn1c(=O)c2cc(C(=O)NC3CCCCCC3)sc2c2ccccc21,?,?,/,.,-81
Cc1ccc(-n2nc3c(N4CCC(C(=O)NC(C)C)CC4)nnc(C)c3c2C)cc1,.,.,/,.,.
CCc1ccc(C(O)(CC(C)C)C(CN2CCOCC2)c2ccccc2)cc1 (stereo unspecified),/,/,.,.,-89.9
C=CCC[C@H](Cc1ccc(F)cc1)C(=O)OC[C@H](Cc1c[nH]c2ccccc12)NC(=O)[C@@H](CC=C)CC(=O)N[C@H](CO)Cc1ccccc1,11µM,.,/,.,.
C/C(=N\NC(=O)C1CC1)c1ccc(OC(F)F)cc1,.,.,.,.,.
CCN(CC)CCOC(=O)c1ccc(NC(=O)C(C)NC(=O)C23CC4CC(CC(C4)C2)C3)cc1 (stereo unspecified),.,.,.,.,-64
CC1COc2ccccc2N1S(=O)(=O)c1cc(Cl)ccc1Cl (stereo unspecified),.,.,.,.,.
c1ccc2c(c1)nnn2-c1ncnc2sccc12,.,.,.,.,.

# Compound activity as filed in PubChem BioAssay.
